An excerpt weighted towards active compounds, which were near 2.9% of everything screened.
RAM inhibit: inhibitors of the yeast RAM network, primary screen, dse1pr::URA3 reporter, 5-FOA selection | AID 868, 2007 | S. cerevisiae dse1pr::URA3 reporter, 5-FOA growth OD615, 2 d; analog-sensitive cbk1-as2 kinase mutant strain | 190,000 compounds, 1.8% hits | inhibition, % at 50 µM;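 active = inhibition above a set limit, 3 SD over mean compound inhibition, cut at about 8.4% in these data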;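 also: inhibition rescues growth on 5-FOA so higher OD means more RAM inhibition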
PG9 binder: binders of HIV-1 gp120 antibody PG9, primary screen, biochemical, TR-FRET | HIV-1 gp120 / PG9 antibody interaction | inhibition, % at 6.7 µM | 360,000 compounds, 0.43% hits | TR-FRET gp120-PG9 antibody binding; in the data active = inhibition above about 8.5%
PGE2 EP2 inh: human EP2 receptor antagonists, primary screen, TR-FRET cAMP, C6 glioma cells | 260,000 compounds, 0.52% hits | C6 glioma cells expressing human EP2; cells stimulated with saturating PGE2 | inhibition, % at 25 µM | Prostaglandin E2 receptor EP2 subtype (Homo sapiens), P43116;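 active = percent inhibition above 40 after rounding to a whole number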;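 also: rat C6 glioma host cells with rolipram phosphodiesterase inhibitor present; the protocol text gives 20 µM as final concentration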
Target sequence (P43116 whole entry, looked up): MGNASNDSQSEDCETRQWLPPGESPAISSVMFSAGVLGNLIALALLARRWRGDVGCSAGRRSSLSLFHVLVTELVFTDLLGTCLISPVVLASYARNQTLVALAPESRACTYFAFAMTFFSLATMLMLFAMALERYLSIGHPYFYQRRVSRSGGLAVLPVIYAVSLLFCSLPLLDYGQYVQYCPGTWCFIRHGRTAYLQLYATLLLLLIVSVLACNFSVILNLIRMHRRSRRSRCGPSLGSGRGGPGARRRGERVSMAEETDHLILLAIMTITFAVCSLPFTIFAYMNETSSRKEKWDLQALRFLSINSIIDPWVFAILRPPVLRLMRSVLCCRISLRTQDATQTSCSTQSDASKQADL
EP2 modulator: EP2 receptor modulators, cAMP readout, primary screen, cell-based, HTRF cAMP, PGE2 stimulation. 260,000 compounds, 0.83% hits. induction, % at 25 µM. Prostaglandin E2 receptor EP2 subtype (Homo sapiens), P43116. AID 940, 2007. EP2-expressing cells, cAMP HTRF FRET, PGE2 co-stimulation;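 active = compounds whose cAMP rise, as percent of the full-agonist control response, exceeds 60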;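 also: rat C6 glioma line stably carrying human EP2 under a CMV promoter; the protocol text gives 20 µM as final concentration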
NR1D1 modulator: modulators of Rev-erb alpha DNA binding, primary screen, biochemical, FITC-DNA, fluorescence polarization, uHTS. Rev-erbα–FITC-DNA binding, 90 min. activity, % at 10 µM. 370,000 compounds, 0.79% hits. AID 1259318, 2017;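 active = activity above about 14%, limit read from the data; passing the limit was not always enough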
SKN-1 inh: suppressors of acrylamide-induced Pgst-4::GFP reporter in worms, primary screen, SKN-1 inhibitor project, whole organism, uHTS, GFP/RFP fluorescence ratio, strain VP596; C. elegans VP596 Pgst-4::GFP/RFP ratio, 24 h; inhibition, % at 21.8 µM; 360,000 compounds, 0.49% hits; AID 624304, 2012;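 active = interference check ratio from 0.5 to 1.5 plus GFP to RFP signal ratio inhibition reaching or exceeding a fixed threshold, cut at about 30% in these data, passing the limit was not always enough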
Hits are given with their value; – = inactive; · = no result shown.

SMILES	RAM inhibit	PG9 binder	PGE2 EP2 inh	EP2 modulator	NR1D1 modulator	SKN-1 inh
Nc1c(S(=O)(=O)c2cccs2)c2nc3ccccc3nc2n1Cc1cccs1	9.1	–	–	–	–	–
CCN1C(=O)/C(=C2\C=Cc3cc(C)ccc3N2CC)OC1=S	–	–	–	–	–	35.0
Cc1cc[nH]c(=O)c1NCc1cc2c(C)nn(-c3ccccc3)c2[nH]c1=O	·	·	46	–	·	·
CC[C@H]1CN(C)[C@@H]2Cc3c([nH]c4ccccc34)C(=O)C[C@H]1[C@H]2C(=O)OC	·	·	52	–	·	·
COc1ccc(O)c(-c2cc(-c3cccc(Br)c3)n[nH]2)c1	10.5	–	·	–	–	–
N/C(=N\OC(=O)c1ccco1)c1cccc(Br)c1	–	–	–	–	–	57
Cn1cc([C@@H]2C[C@H]3CN(Cc4cccc(Cl)c4)C(=O)[C@]34CCCN24)c2ccccc21	–	–	–	–	–	35
CC(C)=CCc1c(O)c(CC=C(C)C)c2c(c1O)-c1cc(O)c(O)cc1CC2	·	·	54	·	·	·
COc1ccc([N+](=O)[O-])cc1NC(=O)CSCc1ccccc1C	8.6	–	–	–	–	–
CCOC(=O)c1ccc(N=Nc2c(C)[nH]n(-c3ccccc3)c2=O)cc1	·	–	·	·	–	–
CCN(CC)S(=O)(=O)c1ccc(Cl)c(NC(=O)c2ccccc2C)c1	–	–	–	63	–	–
CCOc1ccc(-n2c(SCc3nc4ccccc4c(=O)[nH]3)nc3ccccc3c2=O)cc1	·	·	–	–	·	·
Cc1oc(-c2ccc(F)cc2)nc1C(=O)Nc1cccc(-c2csnn2)c1	·	·	–	–	·	·
CCOc1ccc2[nH]c(=O)c(CN(CCCO)C(=S)NCCCOC)cc2c1	·	·	–	–	·	·
Cc1nc2ccccc2nc1OCc1ccccc1	–	–	–	–	–	47
CCOC(=O)c1nn(-c2ccccc2C)c2nc(Nc3ccccc3)cc(=O)n12	8.4	–	–	–	–	–
O=C(O)c1cnn(-c2nc(-c3ccc(F)cc3)cs2)c1C(F)(F)F	–	–	–	–	–	–
COc1ccc(-c2noc(-c3ccccc3F)n2)cc1	–	–	–	–	–	–
C=CCOc1cccc(C2C(C(=O)c3ccc(C)o3)=C(O)C(=O)N2Cc2cccnc2)c1 (configuration not stated)	·	·	–	–	·	·
O=C(c1ccco1)N1c2ccccc2Sc2ccccc21	–	–	44	–	–	–
CN1CCc2c(sc(N)c2C(=O)c2ccc(Cl)cc2)C1	·	–	·	·	–	–
C=CCNS(=O)(=O)c1ccc(S(=O)(=O)N2CCC(C)CC2)cc1	·	·	–	–	·	·
Cc1ccccc1COC(=O)c1nn(-c2ccccc2)nc1N	9.4	–	–	–	–	–
Cc1cccc(-n2c(SCC(=O)N3CCCCC3)nnc2-c2cccnc2)c1C	·	·	–	–	·	·
CCn1c(SCC(=O)c2cc(C)n(C)c2C)nnc1-c1ccccc1	–	–	–	–	–	–
SMILES	RAM inhibit	PG9 binder	PGE2 EP2 inh	EP2 modulator	NR1D1 modulator	SKN-1 inh
O=C(Nc1cccc(-c2nc3ccccc3o2)c1)c1ccc(N2C(=O)C3C4C=CC(C4)C3C2=O)cc1 (configuration not stated)	–	–	–	–	–	–
CC(=O)O/N=C1\C(=O)N(Cc2ccc(C)cc2)c2ccccc21	–	–	–	63	–	–
NC(=O)CSc1nnc(-c2cccc(S(=O)(=O)N3CCCCC3)c2)o1	·	–	–	–	–	–
NS(=O)(=O)c1ccc(N=Nc2cc3ccccc3c(C(=O)O)c2O)cc1	·	·	45	–	·	·
C=CCNC(=O)c1cc2c(=O)n3ccccc3nc2s1	·	–	·	·	–	41
c1ccc(CN2CCC3(CC2)SSC2(CCN(Cc4ccccc4)CC2)SS3)cc1	·	·	45	–	·	·
CC(=O)Nc1ccc(NC(=O)Nc2ccc3c(c2)N(C)C(=O)CS3)cc1	–	–	–	–	–	–
COc1ccc(N2C(=O)c3ccccc3S2(=O)=O)cc1	·	–	–	–	–	–
CC(C)c1nc2ccccc2c2nn(CC(=O)Nc3ccc4c(c3)COC4=O)c(=O)n12	·	·	–	–	·	·
NC(=O)C1CCN(C(=O)CSc2nc(-c3cccs3)cc(C(F)(F)F)n2)CC1	·	·	–	–	·	·
CC(=O)COC(=O)c1cc(-c2ccc(C)cc2)nc2ccccc12	–	–	–	–	–	–
Cc1ccc(C(C(=O)NC2CCCC2)N(Cc2ccco2)C(=O)c2ccco2)cc1 (configuration not stated)	·	·	–	–	·	·
CC(C)(C)N1C(=O)Cc2c1nc(N)c1c(N)nc(N3CCCCC3CO)c(C#N)c21 (configuration not stated)	–	·	44	–	·	–
O=C(c1cc2sccc2n1Cc1ccc(F)cc1)N1CCN(c2nc3ccccc3s2)CC1	–	–	–	–	–	–
COc1ccccc1CNC(=O)C1(C)CCN1C(=O)C1(c2ccccc2)CC1 (configuration not stated)	·	–	·	·	–	–
Nc1nc(Nc2cccc(Cl)c2)nc(NCc2ccco2)c1[N+](=O)[O-]	·	–	–	–	–	–
Cc1c(CN2CCc3c(nc(N4CCCC(C)C4)[nH]c3=O)C2)[nH]c2ccccc12 (configuration not stated)	·	·	·	–	·	·
CC(=O)n1c(-c2ccccc2)c(CO)c2ccccc21	·	–	·	·	–	–
O=C(CCn1c(=O)c2ccccc2n(Cc2cc(=O)n3ccccc3n2)c1=O)NCc1ccco1	11	–	–	–	–	–
O=[N+]([O-])c1cc(C(F)(F)F)cc([N+](=O)[O-])c1NCCCNc1ccc([N+](=O)[O-])c2cccnc12	9.0	–	–	–	–	–
c1ccc(-c2c(-c3ccccc3)n(Cc3ccco3)c3ncnc(NCCCn4ccnc4)c23)cc1	–	–	49	–	–	–
Cc1ccc(-c2nc(C#N)c(N3CCC(C(N)=O)CC3)o2)cc1	·	–	·	·	–	–
O=C(CSc1nccn1-c1ccccc1)c1ccc(Br)cc1	10.7	–	–	–	–	–
O=C(O)C1Nc2c(Cl)cc(Cl)cc2C2C=CCC12 (configuration not stated)	·	·	·	·	·	–
COC(=O)CNC(c1ccccc1)c1cc(Cl)ccc1NC(=O)c1cccc(Cl)c1 (configuration not stated)	–	–	–	63	–	–
Nc1ccc(N(S(=O)(=O)c2ccccc2)S(=O)(=O)c2ccccc2)c(Cl)c1	·	·	44	–	·	·
CCOc1ccc2nc(SCC(=O)c3ccc(Cl)s3)sc2c1	9.8	–	–	–	–	–

High-throughput results deposited in PubChem BioAssay by several laboratories.
